These results are taken from PubChem BioAssay (EPA / NIEHS).

Some structures have more than one record in an assay (separate samples or runs), and their calls can disagree. The source made the active and inactive calls. Rule for the calls: active = hit-call score of the fitted dose curve at least 0.9, where 1 is the maximum; inactive = score below 0.9.

Chain of Paired box protein Pax-6 (Homo sapiens) (P26367 whole entry, looked up): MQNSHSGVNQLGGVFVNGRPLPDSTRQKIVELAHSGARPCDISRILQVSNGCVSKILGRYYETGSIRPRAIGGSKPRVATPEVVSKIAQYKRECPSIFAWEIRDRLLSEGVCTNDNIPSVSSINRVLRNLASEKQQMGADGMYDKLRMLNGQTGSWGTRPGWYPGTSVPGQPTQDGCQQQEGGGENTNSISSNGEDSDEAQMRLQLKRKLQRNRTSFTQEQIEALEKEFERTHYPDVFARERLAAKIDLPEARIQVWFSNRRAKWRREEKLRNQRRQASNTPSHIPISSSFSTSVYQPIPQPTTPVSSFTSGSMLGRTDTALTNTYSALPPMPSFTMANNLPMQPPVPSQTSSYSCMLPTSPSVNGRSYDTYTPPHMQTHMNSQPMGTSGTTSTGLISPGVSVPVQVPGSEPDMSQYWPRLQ

This test has as its target Paired box protein Pax-6 (Homo sapiens) (UniProt P26367). Nature of the test: ATG_Pax6_CIS: Attagene CIS-FACTORIAL HepG2 Assay for human Paired Box 6 (PAX6) (AID 2282956). The conditions noted are these: HepG2 CIS-FACTORIAL PAX6 reporter transcription, RNA readout; actives raise or lower the signal. The procedure:
ATG_CIS is a cell-based, multiplexed-readout assay that uses HepG2, a human liver cell line, with measurements taken at 24 hours after chemical dosing in a 24-well plate.ATG_Pax6_CIS is one of 52 assay component(s) measured or calculated from the ATG_CIS assay. It is designed to make measurements of mRNA induction, a form of inducible reporter, as detected with fluorescence intensity signals by Reverse transcription polymerase chain reaction (RT-PCR) and Capillary electrophoresis technology.Data from the assay component ATG_Pax6_CIS was analyzed into 1 assay endpoint. This assay endpoint, ATG_Pax6_CIS, was analyzed with bidirectional fitting relative to DMSO as the negative control and baseline of activity. Using a type of inducible reporter, measures of mRNA for gain or loss-of-signal activity can be used to understand the reporter gene at the transcription factor-level as they relate to the gene PAX6. Furthermore, this assay endpoint can be referred to as a primary readout, because this assay has produced multiple assay endpoints where this one serves a reporter gene function. To generalize the intended target to other relatable targets, this assay endpoint is annotated to the dna binding intended target family, where the subfamily is paired box protein.
Human liver HepG2 cells are transiently transfected with multiple reporter transcription units (MRTUs) in 6-well plates using FuGene 6 reagent (Roche; 3 ml FuGene/1 mg DNA). The MRTU constructs are regulated by a cis-regulating element (promoter). […] A major difference between the CIS and TRANS system is that in CIS activities of endogenous TFs are measured, whereas the TRANS assay evaluates changes in activities of exogenous, chimeric NR-Gal4 proteins. […] At the end of 24 hour incubation, total RNA was isolated using TriZol reagent (Invitrogen). The isolated RNA is then reverse-transcribed using oligo(dT) primer and Mo-MLV reverse transcriptase (Invitrogen) with DNAse I (Ambion) treatment for 30 min. The one-tenth of the produced cDNA was amplified by PCR using Taq DNA polymerase (Invitrogen) and two reporter sequence-specific primers. The PCR products were fluorescently labeled by primer extension with 6-arboxyfluorescein (6-FAM) 5'-labeled reporter sequence-specific primer (2 min at 95 C, 20 s at 68 C and 10 min at 72 C) and these products were digested with 5U of HpaI (New England Biolabs) for 2h at 37 C. The fragments were purified using Qiaquick PCR columns (Qiagen), analyzed on an ABI 3130xL genetic analyzer (Applied Biosystems) with peak positions identified by using a set of X-rhodamine (ROX)-labeled MapMarker1000 molecular weight standards (BioVentures). The raw capillary electrophoresis data was processed using Attagraph software (Attagene).
As for `Clc1ccc(C(c2ccc(Cl)cc2)C(Cl)(Cl)Cl)cc1`, the result was inactive.
Same read-out and setting: next, `COc1cc(C=O)cc2c1[C@H](COC(N)=O)[C@]1(OC(C)=O)ON2C[C@H]2[C@@H]1N2C(C)=O`: “inactive”; `COC(=O)Nc1nc2ccccc2[nH]1`: “inactive”; `Cc1ccc(N)c(N)c1`: “inactive”.
The same measure, in the same setting: under `Nc1ccc(Oc2ccc(N)cc2)cc1` stands “inactive”.
`O=[N+]([O-])C(Br)(CO)CO`: the concentration at half-maximal activity (AC50) is 100 µM (active).
In the case of `CCCCOC(=O)c1ccccc1C(=O)OCc1ccccc1`, the result was inactive.
Still for that read-out and setting: under `c1ccc(NNc2ccccc2)cc1` stands “inactive”; under `CCCCCOC(=O)c1ccccc1C(=O)OCCCCC`, “inactive”; under `c1ccc2c(c1)-c1cccc3cccc-2c13`, “inactive”.
On to `O=C(Nc1ccccc1)c1ccccc1I`, for which the compound was called inactive.
With `c1ccc(C2CO2)cc1` (stereo not given), the call was inactive.
Same read-out and setting: next, `CC(C)N(Cc1ccccc1)C(=O)C(C)(C)C`: “inactive”.
`Cc1cccc(N)c1N`: the concentration at half-maximal activity (AC50) is 106 µM (active).
On to `Nc1cc(Cl)cc(C(=O)O)c1Cl`, for which the outcome was inactive.
On to `OCCCBr`, for which the compound was classed as inactive.
On the same count and under the same terms, under `CC(C)(C)C(O)(CCc1ccc(Cl)cc1)Cn1cncn1` (stereo not given) stands “inactive”; under `CCN(CC)N=O`, “inactive”; under `CCC(C)c1ccc(O)cc1` (stereo not given), “inactive”.
Regarding `Clc1ccc(C(c2ccc(Cl)cc2)C(Cl)Cl)cc1`, the AC50 was 62.7 µM (active).
For the compound `O=C1CCCO1`, the compound was classed as inactive.
Same read-out and setting: under `CN(C)c1ccc(C(=O)c2ccc(N(C)C)cc2)cc1` stands “inactive”.
Regarding `O=C(O)C1C2CCC(O2)C1C(=O)O` (stereo not given), the AC50 was 123 µM (active).
On to `C1=Cc2cccc3cccc1c23`, for which the compound was classed as inactive.
Same read-out and setting: next, `Oc1ccc2ccc3cccc4ccc1c2c34`: “inactive”; `Nc1ccc(Cc2ccc(N)cc2)cc1`: “inactive”; `ClCCOCCCl`: “inactive”.
As for `CCOC(=O)[C@]1(c2ccccc2)Oc2ccccc2[C@@H]1N`, the AC50 was 37.6 µM (active).
With `Cc1ccc(N=C=O)cc1N=C=O`, the call was inactive.
For `CCNS(=O)(=O)C(F)(F)C(F)(F)C(F)(F)C(F)(F)C(F)(F)C(F)(F)C(F)(F)C(F)(F)F`, the half-maximal activity concentration (AC50) was 96.5 µM (active) and the compound was classed as inactive.
Consider `c1ccc(N=Nc2ccccc2)cc1`, for which the result was inactive.
On the same count and under the same terms, under `CCC12COCN1COC2` stands “inactive”.
Same read-out and setting: next, `CS(=O)(=O)NC(=O)c1cc(Oc2ccc(C(F)(F)F)cc2Cl)ccc1[N+](=O)[O-]`: “inactive”.
As for `[As]#[In]`, the outcome was inactive.
In the case of `C[C@]12C=CC3=C4CCC(=O)C=C4CC[C@H]3[C@@H]1CC[C@@H]2O`, the outcome was inactive and the AC50 was 34.2 µM (active).
Regarding `CCC[CH2][Sn]([Cl])([CH2]CCC)[CH2]CCC`, the AC50 was 0.678 µM (active).
On to `CC(C)(C)OOC(C)(C)CCC(C)(C)OOC(C)(C)C`, for which the call was inactive.
The same measure, in the same setting: next, `CCCCCCCCOC(=O)c1ccc(C(=O)OCCCCCCCC)c(C(=O)OCCCCCCCC)c1`: “inactive”.
